{
  "source": "PubChem BioAssay AID651640",
  "about": "(Broad Institute, 2012)",
  "note": "Among all 350,000 compounds or so, about 6,000 (1.7%) were called active. Another 5% or so got no clear call; they are omitted. This is one part of a sample in which actives are shown more often than they occur. Rule as the data show it: active = CPE inhibition above about 20% (passing the limit was not always enough); inconclusive = no clear call, values can overlap the other calls; tested in BHK-21 cells.",
  "data": [
    {"assay": "inhibitors of DENV2 cytopathic effect, primary screen, cell-based, plate reader, single concentration (AID 651640);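 also: 0% = median of neutral control wells and 100% = median of positive control wells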", "details": "DENV2-infected cells, cytopathic effect rescue, at 9.99 µM, stronger effect = higher value", "values": [
      {"smiles": "C[C@@H]1CN([C@@H](C)CO)C(=O)c2cc(C3=CCCC3)cnc2O[C@H]1CN(C)C(=O)c1ccccn1", "CPE inhibition": "1.01% (inactive)"},
      {"smiles": "COCC(=O)N(C)C[C@@H]1Oc2cc(C#Cc3cccnc3)ccc2S(=O)(=O)N([C@H](C)CO)C[C@H]1C", "CPE inhibition": "0.786% (inactive)"},
      {"smiles": "O=C(NC(=S)Nc1ccc(Cl)cc1Cl)C1CC1", "CPE inhibition": "86.2% (active)"},
      {"smiles": "CCCNC(=O)N1C[C@@H](O)COC[C@@H]2O[C@@H](CC(=O)O)CC[C@H]21", "CPE inhibition": "5.1% (inactive)"},
      {"smiles": "Cc1ccc(S(=O)(=O)N[C@H]2CC[C@@H](CC(=O)NCc3ccc(Cl)c(Cl)c3)O[C@H]2CO)cc1", "CPE inhibition": "-6.75% (inactive)"},
      {"smiles": "COc1ccc(C(=O)/C=C/c2cccnc2)c(OC)c1", "CPE inhibition": "-6.66% (inactive)"},
      {"smiles": "CO[C@H]1O[C@H](CO)[C@@H](OC(=O)Nc2ccc(C(F)(F)F)cc2)[C@H](OC(=O)Nc2ccc3c(c2)OCO3)[C@H]1OC(=O)Nc1ccc2c(c1)OCO2", "CPE inhibition": "3.41% (inactive)"},
      {"smiles": "Cc1ccc(-c2ccc([C@H]3[C@H](CO)N4CCCCN(Cc5cncnc5)C[C@@H]34)cc2)cc1", "CPE inhibition": "-2.12% (inactive)"},
      {"smiles": "COc1ccc(S(=O)(=O)Nc2cccc3c2O[C@@H](CN(C)S(=O)(=O)c2ccc(F)cc2)[C@H](C)CN([C@H](C)CO)C3=O)cc1", "CPE inhibition": "-7.57% (inactive)"},
      {"smiles": "OC[C@H]1[C@@H](c2ccc(/C=C/c3ccccc3)cc2)[C@H]2CN(Cc3cccnc3)CCCCN21", "CPE inhibition": "23.8% (active)"},
      {"smiles": "C/C=C/c1ccc([C@@H]2[C@@H](CN(C)C(C)=O)N(C(=O)C3CC3)[C@H]2CO)cc1", "CPE inhibition": "41.4% (active)"},
      {"smiles": "C[C@@H]1CN([C@@H](C)CO)C(=O)c2cccc(NC(=O)C3CC3)c2O[C@@H]1CN(C)C", "CPE inhibition": "11.8% (inactive)"},
      {"smiles": "C[C@@H]1CN([C@@H](C)CO)C(=O)Cc2cc(NC(=O)Cc3ccccc3)ccc2O[C@H]1CN(C)Cc1ccc(C(=O)O)cc1", "CPE inhibition": "-5.69% (inactive)"},
      {"smiles": "CCCNC(=O)Nc1ccc2c(c1)C(=O)N(C)[C@H]1CC[C@H](CC(=O)NCC3CCCCC3)O[C@@H]1CO2", "CPE inhibition": "7.7% (inactive)"},
      {"smiles": "COc1ccc(NC(=O)Nc2ccc3c(c2)C(=O)N([C@H](C)CO)C[C@@H](C)[C@H](CN(C)Cc2ccccc2)O3)cc1", "CPE inhibition": "-6.1% (inactive)"},
      {"smiles": "C[C@@H]1CCCCO[C@H](CN(C)S(=O)(=O)c2cccs2)[C@@H](C)CN([C@H](C)CO)C(=O)c2cc(NC(=O)Nc3ccccc3)ccc2O1", "CPE inhibition": "9.31% (inactive)"},
      {"smiles": "CCC(=O)N(C)C[C@@H]1Oc2cc(C#C[C@H](C)O)ccc2S(=O)(=O)N([C@@H](C)CO)C[C@H]1C", "CPE inhibition": "-5.73% (inactive)"},
      {"smiles": "CCc1ccc(OC(C)C(=O)Nc2ccc(S(=O)(=O)Nc3cc(C)on3)cc2)cc1", "note": "(centres undefined)", "CPE inhibition": "2.4% (inactive)"},
      {"smiles": "CC(C)C1C(=O)N(Cc2cn(CCC3OCCO3)nn2)CCS(=O)(=O)N1Cc1ccc(-c2ccccc2C(F)(F)F)cc1", "note": "(centres undefined)", "CPE inhibition": "-6.47% (inactive)"},
      {"smiles": "C[C@@H]1CN([C@H](C)CO)C(=O)c2cc(NS(=O)(=O)c3cccs3)ccc2O[C@@H](C)CCCCO[C@@H]1CN(C)S(=O)(=O)c1ccc(Cl)cc1", "CPE inhibition": "22.8% (active)"},
      {"smiles": "O=C(C[C@@H]1CC[C@@H](NC(=O)CC2CC2)[C@H](CO)O1)NCc1ccc(-c2ccccc2)cc1", "CPE inhibition": "2.21% (inactive)"},
      {"smiles": "C[C@@H](NC(=O)C[C@@H]1CC[C@H]2[C@@H](COC[C@@H](O)CN2C(=O)Nc2cccc(F)c2)O1)c1ccccc1", "CPE inhibition": "4.9% (inactive)"},
      {"smiles": "CCNC[C@@H]1[C@@H](c2ccccc2)[C@@H](CO)N1C(=O)Cc1ccccn1", "CPE inhibition": "-0.972% (inactive)"},
      {"smiles": "Cc1cc(C)n2c(NCc3ccccc3)c(CC(C)C)nc2n1", "CPE inhibition": "-7.45% (inactive)"},
      {"smiles": "C[C@H](CO)N1C[C@H](C)[C@@H](CN(C)Cc2ccc(C(F)(F)F)cc2)Oc2c(NC(=O)NC3CCCCC3)cccc2C1=O", "CPE inhibition": "37.7% (active)"},
      {"smiles": "CO[C@H]1CN(C)C(=O)c2ccc(NC(C)=O)cc2OC[C@@H](C)N(C(=O)c2ccccn2)C[C@@H]1C", "CPE inhibition": "-11.8% (inactive)"},
      {"smiles": "CO[C@H]1CN(C)C(=O)c2ccc(NC(=O)C3CC3)cc2OC[C@H](C)N(CCc2ccccc2)C[C@@H]1C", "CPE inhibition": "4.92% (inactive)"},
      {"smiles": "C[C@H]1CN([C@@H](C)CO)C(=O)c2cccc(NC(=O)Nc3ccccc3)c2O[C@H]1CN(C)C(=O)Nc1cccc2ccccc12", "CPE inhibition": "3.97% (inactive)"},
      {"smiles": "Cc1cc(C(=O)O)ccc1[N+](=O)[O-]", "CPE inhibition": "-17.9% (inactive)"},
      {"smiles": "CO[C@@H]1CN(C)C(=O)c2cc(NC(C)=O)ccc2OC[C@H](C)N(C(=O)Cc2ccccn2)C[C@@H]1C", "CPE inhibition": "-0.178% (inactive)"},
      {"smiles": "CCC(=O)Nc1ccc2c(c1)C(=O)N(C)C[C@H](OC)[C@@H](C)CN(Cc1cccnc1)[C@H](C)CO2", "CPE inhibition": "3.46% (inactive)"},
      {"smiles": "COc1ccccc1CNC(=O)CCCN1C(=O)NC2(CCCC2)C1=O", "CPE inhibition": "54.7% (active)"},
      {"smiles": "O=C(C[C@@H]1C=C[C@@H](NC(=O)c2ccccn2)[C@@H](CO)O1)NCc1cc(F)cc(F)c1", "CPE inhibition": "-1.09% (inactive)"},
      {"smiles": "Cc1ccc(S(=O)(=O)Nc2ccc3c(c2)C(=O)N([C@H](C)CO)C[C@H](C)[C@H](CN(C)Cc2ccc(Cl)c(Cl)c2)O3)cc1", "CPE inhibition": "-4.04% (inactive)"},
      {"smiles": "O=C(Nc1nccs1)[C@@H]1[C@@H](CO)[C@@H]2Cn3c(ccc(-c4cccnc4)c3=O)[C@@H]2N1CC1CC1", "CPE inhibition": "-4.43% (inactive)"},
      {"smiles": "C[C@@H](NC(=O)C[C@H]1CC[C@H]2[C@@H](COC[C@@H](O)CN2C(=O)Nc2ccccc2)O1)c1ccccc1", "CPE inhibition": "-9.46% (inactive)"},
      {"smiles": "CCN(CC(=O)NCc1cccs1)C(=O)c1cccc(S(=O)(=O)Nc2ccccc2OC)c1", "CPE inhibition": "0.937% (inactive)"},
      {"smiles": "CCCC(=O)Nc1ccc2c(c1)OC[C@H](C)N(C(=O)CC)C[C@H](C)[C@@H](OC)CN(C)C2=O", "CPE inhibition": "25.3% (active)"},
      {"smiles": "CC=Cc1ccc2n(c1=O)C[C@@H]1[C@@H](CO)[C@H](C(=O)NCCc3ccccc3)N(C(C)=O)[C@H]21", "note": "(mixture of isomers)", "CPE inhibition": "-2.04% (inactive)"},
      {"smiles": "Fc1ccc(-c2csc(-c3ccc(C4SCCS4)cc3)n2)cc1F", "CPE inhibition": "38.4% (active)"},
      {"smiles": "Cc1noc(C)c1NC(=O)Nc1ccc2c(c1)C(=O)N([C@H](C)CO)C[C@@H](C)[C@@H](CN(C)Cc1ccccc1)O2", "CPE inhibition": "33.6% (active)"},
      {"smiles": "C[C@H]1CN([C@@H](C)CO)C(=O)c2cccc(NC(=O)C3CCCCC3)c2O[C@H]1CN(C)C(=O)NC1CCCCC1", "CPE inhibition": "1.03% (inactive)"},
      {"smiles": "C[C@H]1CN([C@@H](C)CO)C(=O)c2cccc(NS(=O)(=O)c3ccc(Cl)cc3)c2O[C@H]1CN(C)S(=O)(=O)c1ccc(Cl)cc1", "CPE inhibition": "-6.39% (inactive)"},
      {"smiles": "Cc1noc(C)c1NC(=O)Nc1ccc2c(c1)C(=O)N([C@@H](C)CO)C[C@H](C)[C@H](CN(C)S(=O)(=O)c1cn(C)cn1)OCCCC[C@@H](C)O2", "CPE inhibition": "-4.2% (inactive)"},
      {"smiles": "C[C@@H]1CN([C@@H](C)CO)C(=O)c2cc(NC(=O)Nc3cccc4ccccc34)ccc2O[C@H]1CN(C)Cc1ccc(Oc2ccccc2)cc1", "CPE inhibition": "29.3% (active)"},
      {"smiles": "O=S(=O)(NC[C@H]1[C@H](c2ccccc2)[C@H](CO)N1CC1CC1)c1ccccc1", "CPE inhibition": "16.5% (inactive)"},
      {"smiles": "C[C@@H]1CN([C@H](C)CO)S(=O)(=O)c2ccc(Br)cc2O[C@@H]1CN(C)Cc1cncnc1", "CPE inhibition": "19.1% (inactive)"},
      {"smiles": "CO[C@H]1CN(C)C(=O)c2ccc(NC(C)=O)cc2OC[C@H](C)N(CC2CC2)C[C@@H]1C", "CPE inhibition": "-14.7% (inactive)"},
      {"smiles": "N#C[C@@H]1[C@H](c2ccccc2-c2ccc(F)cc2)[C@@H](CO)N1c1ncc(-c2ccccc2)s1", "CPE inhibition": "0.494% (inactive)"},
      {"smiles": "COc1ccc(NC(=O)Nc2ccc3c(c2)C(=O)N([C@@H](C)CO)C[C@@H](C)[C@H](CN(C)C(=O)NC(C)C)OCCCC[C@H](C)O3)cc1", "CPE inhibition": "3.37% (inactive)"},
      {"smiles": "C[C@@H]1CCCCO[C@@H](CN(C)C(=O)C2CCCCC2)[C@H](C)CN([C@H](C)CO)C(=O)c2cc(NC(=O)CCC(F)(F)F)ccc2O1", "CPE inhibition": "74.2% (active)"},
      {"smiles": "CCCNC(=O)N1C[C@@H](O)COC[C@H]2O[C@@H](CC(=O)NCCCN3CCOCC3)CC[C@@H]21", "CPE inhibition": "-1.62% (inactive)"},
      {"smiles": "C[C@@H]1CCCCO[C@H](CN(C)C(=O)NC2CCCCC2)[C@H](C)CN([C@@H](C)CO)C(=O)c2cc(NC(=O)Nc3ccc(F)cc3)ccc2O1", "CPE inhibition": "3.1% (inactive)"},
      {"smiles": "COC(=O)C1[C@H]2SC(C)(C)C(C(=O)OC)N2C(=O)N1Cc1nc2ccccc2s1", "note": "(some centres undefined)", "CPE inhibition": "38.1% (active)"},
      {"smiles": "CNC[C@H]1Oc2cc(C#CC3CCCC3)ccc2S(=O)(=O)N([C@H](C)CO)C[C@@H]1C", "CPE inhibition": "49.1% (active)"},
      {"smiles": "O=C1NC[C@@H](c2ccccc2)OC(=O)[C@H](Cc2ccc(F)cc2)CC/C=C/C[C@H]1CC(=O)N(CCO)Cc1ccccc1", "CPE inhibition": "-5.29% (inactive)"},
      {"smiles": "Cc1ccc(S(=O)(=O)CCC(=O)OCC(=O)NCCc2ccc(S(N)(=O)=O)cc2)cc1", "CPE inhibition": "2.48% (inactive)"},
      {"smiles": "Cc1ccc(N2CC(C(=O)N3CCC4(CC3)CC(=O)c3ccccc3O4)CC2=O)cc1C", "note": "(centres undefined)", "CPE inhibition": "-6.93% (inactive)"},
      {"smiles": "Cc1ccc(S(=O)(=O)Nc2ccc3c(c2)C(=O)N([C@@H](C)CO)C[C@@H](C)[C@H](CN(C)Cc2ccc4c(c2)OCO4)OCCCC[C@@H](C)O3)cc1", "CPE inhibition": "-8.37% (inactive)"},
      {"smiles": "CCOC(=O)C1=CC[C@@H](c2ccccc2)N(S(=O)(=O)c2ccc(C)cc2)[C@H]1c1cccc(OC)c1", "CPE inhibition": "-3.53% (inactive)"},
      {"smiles": "C[C@@H]1CN([C@@H](C)CO)C(=O)c2cc(NC(=O)NC3CCCCC3)ccc2O[C@@H](C)CCCCO[C@H]1CN(C)Cc1ccccc1", "CPE inhibition": "1.48% (inactive)"},
      {"smiles": "OC[C@@H]1[C@H](c2ccc(C#Cc3ccccc3)cc2)[C@@H]2CN(Cc3cncnc3)CCCCN12", "CPE inhibition": "4.64% (inactive)"},
      {"smiles": "COc1ccc(S(=O)(=O)N(C)C[C@H]2Oc3c(NC(=O)CCCCCC(=O)Nc4ccccc4N)cccc3C(=O)N([C@H](C)CO)C[C@H]2C)cc1", "CPE inhibition": "-2.7% (inactive)"},
      {"smiles": "CC(C)NC(=O)N(C)C[C@@H]1Oc2c(NC(=O)c3cnccn3)cccc2C(=O)N([C@@H](C)CO)C[C@@H]1C", "CPE inhibition": "-11.9% (inactive)"},
      {"smiles": "COc1ccc2c3c([nH]c2c1)[C@H](CO)N(Cc1nccs1)CC31CCN(C(=O)C2CCC2)CC1", "CPE inhibition": "-3.4% (inactive)"},
      {"smiles": "Cc1nnc(SCC(=O)N2CCOCC2)[nH]c1=O", "CPE inhibition": "58.6% (active)"},
      {"smiles": "C[C@@H](NC(=O)C[C@@H]1C[C@@H]2c3cc(NC(=O)c4cccnc4)ccc3O[C@@H]2[C@H](CO)O1)c1ccccc1", "CPE inhibition": "-1.39% (inactive)"},
      {"smiles": "O=S1(=O)CCOC[C@H](CC2CCCCC2)N1Cc1ccc(F)cc1", "CPE inhibition": "3.12% (inactive)"},
      {"smiles": "Cc1ccc(S(=O)(=O)N(C)C[C@@H]2Oc3c(NC(=O)Nc4ccccc4)cccc3C(=O)N([C@H](C)CO)C[C@H]2C)cc1", "CPE inhibition": "5.91% (inactive)"}
    ]}
  ]
}
